TROY NFkB inh = TROY signaling inhibition; Q293 LMP1-TROYcd NF-kB luciferase reporter, 4 h; inhibition, % at 10 µM; 360,000 compounds, 0.98% hits;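 active = compounds whose plate-normalised and pattern-corrected inhibition of the luciferase reporter signal at the single screening dose is 50% or more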
LGR2 inh = blocks bursicon-induced cAMP signaling via Drosophila LGR2; inhibition, % at 9.99 µM; HEK293 LGR2, CRE-luciferase, bursicon-stimulated, 4 h; 380,000 compounds, 0.35% hits; AID 720647;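 active = drop in luminescence signal, shown as inhibition above about 50% in the replicate tests, limit read from the data, passing the limit was not always enough; inconclusive = probably only some replicates passing the limit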;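 also: agonist challenge used bursicon conditioned medium at about half maximal strength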
TWEAK Fn14 block = TWEAK-Fn14 signaling inhibition; 360,000 compounds, 2% hits; TWEAK-stimulated Fn14 reporter cells, luciferase luminescence, 8 h; inhibition, % at 10 µM; in the data active = inhibition above about 50%
EWS-Fli block = EWS/Fli transcriptional activity inhibition. AID 651661. 350,000 compounds, 0.67% hits. A673 NR0B1-luciferase reporter, viability-normalised. inhibition, % at 12.6 µM;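 active = mean inhibition of at least 50% after viability correction, with every replicate also passing that limit; inconclusive = mean reaches 50% but only one of two replicates passes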;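 also: firefly luciferase signal divided by Alamar Blue viability fluorescence both relative to DMSO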
PAX8 reporter = inhibitors of PAX8 transcriptional activity in RMG-I cells; RMG-I TPO-luciferase reporter, SteadyGlo, 24 h; inhibition, % at 12.6 µM; 360,000 compounds, 1.2% hits;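 active = mean replicate inhibition at least 60% with every replicate also reaching 60%; inconclusive = only one of the two criteria is met; inactive = mean below 60% and not all replicates reaching 60%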;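 also: luciferase light reporting Pax8 driven TPO promoter activity; plate controls were median of neutral control wells for no effect and mitoxantrone controls for full effect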
The depositor's hits bear a star; ? = inconclusive; . = no result given. An excerpt weighted towards active compounds, which were near 2.8% of everything screened.

SMILES	TROY NFkB inh	LGR2 inh	TWEAK Fn14 block	EWS-Fli block	PAX8 reporter
C[C@@H]1CN([C@@H](C)CO)C(=O)Cc2cc(NC(=O)CCCCCC(=O)Nc3ccccc3N)ccc2O[C@@H]1CN(C)Cc1ccc(C(F)(F)F)cc1	.	-4	.	34	90*
c1c2c(cc3sc(N4CCOCC4)nc13)OCCO2	55*	.	92*	.	38
CC(C)(C)c1ccc(Cn2c(=N)n(CC(O)c3ccco3)c3ccccc32)cc1 (configuration not stated)	54*	.	69*	.	.
C[C@H](CO)N1C[C@H](C)[C@H](CN(C)Cc2ccc3c(c2)OCO3)Oc2ccc(NC(=O)NC3CCCCC3)cc2C1=O	.	-30	.	8	-6
CCCNC(=O)c1ccc2snnc2c1	0	13	-13	.	.
COc1ccc(C(=O)NCCn2cc(SCC(N)=O)c3ccccc32)cc1	63*	3	51*	-16	-6
NNC(=O)CSc1cccc2cccnc12	6	14	5	.	6
O=[N+]([O-])c1ccc(O)c(/C=N/Nc2ccccc2Cl)c1	69*	33	11	-52	-142
CC(C)c1ccc(N=Cc2c(O)c3ccccc3oc2=O)cc1	69*	-17	82*	5	12
COc1ccc(NC(=O)N(C)C[C@H]2OCCCC[C@@H](C)Oc3ccc(NC(=O)CCC(F)(F)F)cc3C(=O)N([C@@H](C)CO)C[C@H]2C)cc1	.	12	.	-2	-3
CC(C)CN(C(=O)COC(=O)C12CC3CC(CC(C3)C1)C2)c1c(N)n(Cc2ccccc2)c(=O)[nH]c1=O	21	?	55*	30	3
O=C(CSc1nnc(-c2ccc3c(c2)OCCO3)o1)N1CCCC1	28	.	70*	.	.
Cc1ccc2oc(NC3=NC4(CCCC4)C4=C(CCCC4=O)N3)nc2c1	9	-2	52*	11	22
Nn1cnnc1N/N=C\c1ccc(-c2ccccc2[N+](=O)[O-])o1	-10	49	-27	-8	92*
CC(NC(=O)OCc1ccccc1)C(=O)Oc1cc2oc(=O)cc(-c3ccccc3)c2cc1Cl (configuration not stated)	37	12	71*	-8	-13
Nc1ccc(-c2nc3ccccc3o2)cc1	-42	-78	18	-53	-150
C[C@@H]1CN([C@H](C)CO)C(=O)c2cccc(NC(=O)c3ccncc3)c2O[C@H]1CN(C)C(=O)Nc1ccc2c(c1)OCO2	.	-2	.	-81	.
CN(Cc1cnn(Cc2ccccc2)c1)C(=O)c1cccc(S(=O)(=O)N2CCOCC2)c1	2	-13	18	41	19
C/C(N)=C(/C#N)C(=O)CSc1nnc(-c2ccccc2Br)o1	17	32	73*	.	.
O=[N+]([O-])c1ccc(NN=Cc2cccc(O)c2)nc1	-30	-63	16	-102	-119
CCC(=O)N1[C@H](CN(C)C(C)=O)[C@H](c2ccc(C3=CCCC3)cc2)[C@@H]1CO	.	8	.	.	.
CN1C(=O)N(C)c2ccc(C=O)c3cccc1c23	6	12	-25	13	-13
O=C(Nc1cc(F)ccc1F)N1C[C@@H]2[C@H](c3ccccc31)[C@H](CO)N2C(=O)c1ccccc1	.	7	.	-8	1
Cc1ccc(C(=O)N2CCCCC2)cc1NC1=C(Cl)C(=O)N(Cc2ccccc2)C1=O	33	18	37	15	72*
COc1ccc(NC(=O)N[C@H]2CC[C@@H](CCNC(=O)CCN3CCCCC3)O[C@@H]2CO)cc1	.	5	.	-9	2
SMILES	TROY NFkB inh	LGR2 inh	TWEAK Fn14 block	EWS-Fli block	PAX8 reporter
Cn1c(SCC(=O)c2ccccc2)nnc1-c1ccccn1	-7	-23	-10	-98	90*
c1cncc(CNc2ncnc3ccc(-c4cccnc4)cc23)c1	10	.	23	0	-18
COc1ccc(C(=O)Nn2c(SCC(=O)NC3CCCC3)nc3ccccc3c2=O)cc1	79*	.	78*	.	.
C[C@H](CO)N1C[C@H](C)[C@@H](CN(C)C(=O)Nc2ccc(C(F)(F)F)cc2)Oc2c(NC(=O)CCCCCC(=O)Nc3ccccc3N)cccc2C1=O	.	6	.	-15	11
COCC(=O)N(C)C[C@H]1Oc2ncc(-c3ccc(F)cc3)cc2C(=O)N([C@H](C)CO)C[C@@H]1C	.	1	.	-7	.
O=C(c1cc(C(=O)NCCc2ccccc2)c(=O)n(CCc2ccccc2)c1)c1cc(Cl)ccc1O	14	12	66*	.	42
COc1ccc(-c2ccc3c(c2)[C@@H]2[C@@H](CCN2S(=O)(=O)c2ccc(OC)cc2)[C@@H](CO)N3C)cc1	.	5	.	6	85*
Cc1ccc(-c2cc(=O)c3cc(F)ccc3[nH]2)cc1	-27	-54	-10	-55	-29
CCOC(=O)N1c2ccccc2Sc2ccccc21	10	5	10	7	13
COc1ccc(NC(=O)CSc2nc(C)c3c(c2C#N)CCCC3)cc1	4	.	-22	.	.
CCCNC(=O)C[C@@H]1CC[C@H]2[C@@H](COc3ccc(NC(=O)c4ccc(C(F)(F)F)cc4)cc3C(=O)N2C)O1	.	-22	.	0	1
CSc1ccc(COC(=O)c2cc([N+](=O)[O-])ccc2N2CCOCC2)cc1	13	-33	17	55*	96*
N#C[C@H]1[C@@H](c2ccccc2C2=CCCCC2)[C@H](CO)N1S(=O)(=O)c1ccccc1	.	4	.	6	-6
Cc1ccc2nc(CSc3nc(C)ccc3C#N)[nH]c2c1	45	76*	69*	-27	.
O=C(Nc1ccc2ccccc2c1)c1onc2c1CCCC2	16	28	57*	.	.
CN(C)c1ccc(C2NC(=O)c3ccccc3N2)cc1 (configuration not stated)	41	54*	62*	-28	-53
COc1ccccc1N/N=C/c1ccc2c(c1)OCO2	-4	.	60*	-37	12
COc1cccc(C=NNc2nc3ccccc3s2)c1OC	45	26	34	-40	-118
CC(=O)Nc1nc(-c2ccc3c(c2)CCN3S(C)(=O)=O)cs1	-18	-41	5	-77	-77
COc1ccc(N2CCN(c3nc(NCCc4ccc(OC)c(OC)c4)nc(OC)n3)CC2)cc1	57*	.	38	.	.

Screening data as filed in PubChem.
